Experimental data as given in PubChem BioAssay AID1159580 (chemical genetic matrix, 2015).
In all, about 5,500 compounds went through this assay and about 2,000 (36%) were called active. About 18% were inconclusive and are not listed. No stated cut-off is given here; in the data, active means normalized growth mostly below about 0.91 (no sharp cut-off); inconclusive means no clear call, values can overlap the other calls; inactive means mostly above about 0.92. The list shows a part of the results.

Assay: chemical genetic growth profiling, strain panel (AID 1159580);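 further: tested at 20 µM; growth read once vehicle control cultures reached saturation at 30 °C; 1 = growth at the plate median or of vehicle wells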
Conditions: growth OD

Measured: normalized growth

CO[C@H]1C[C@H](O[C@H]2[C@H](C)[C@@H](OC3O[C@H](C)C[C@H](N(C)C)[C@H]3O)[C@@H](C)C[C@]3(CO3)C(=O)[C@H](C)[C@@H](O)[C@@H](C)[C@@H](C)OC(=O)[C@@H]2C)O[C@@H](C)[C@@H]1O (some centres not stated)
inactive: S. cerevisiae deletion strains, locus YJR075W, strain HOC1, stronger effect = lower value 1.01 | S. cerevisiae deletion strains, locus YKL009W, strain mrt4, stronger effect = lower value 1 | S. cerevisiae deletion strains, locus YKL068W, stronger effect = lower value 1 | S. cerevisiae deletion strains, locus YKL085W, strain MDH1 (second series), stronger effect = lower value 0.992 | S. cerevisiae deletion strains, locus YKL085W, strain MDH1, stronger effect = lower value 0.992 | S. cerevisiae deletion strains, locus YKL160W, strain elf1, stronger effect = lower value 1.06 | S. cerevisiae deletion strains, locus YKL190W, strain CNB1, stronger effect = lower value 1 | S. cerevisiae deletion strains, locus YKR001C, strain vps1, stronger effect = lower value 1.02 | S. cerevisiae deletion strains, locus YKR026C, strain gcn3, stronger effect = lower value 1 | S. cerevisiae deletion strains, locus YKR091W, strain srl3, stronger effect = lower value 1 | S. cerevisiae deletion strains, locus YLL001W, strain dnm1, stronger effect = lower value 1.06 | S. cerevisiae deletion strains, locus YLL026W, stronger effect = lower value 1 | S. cerevisiae deletion strains, locus YLL041C, strain sdh2, stronger effect = lower value 1 | S. cerevisiae deletion strains, locus YLR027C, strain aat2, stronger effect = lower value 1.01 | S. cerevisiae deletion strains, locus YLR039C, strain RIC1, stronger effect = lower value 1.03 | S. cerevisiae deletion strains, locus YLR058C, strain SHM2, stronger effect = lower value 1.01 | S. cerevisiae deletion strains, locus YLR102C, strain apc9, stronger effect = lower value 0.984 | S. cerevisiae deletion strains, locus YLR113W, strain HOG1, stronger effect = lower value 0.995 | S. cerevisiae deletion strains, locus YLR221C, strain rsa3, stronger effect = lower value 1.03 | S. cerevisiae deletion strains, locus YLR258W, strain gsy2, stronger effect = lower value 1.03 | S. cerevisiae deletion strains, locus YLR262C, strain YPT6 (second series), stronger effect = lower value 1.02 | S. cerevisiae deletion strains, locus YLR262C, strain YPT6, stronger effect = lower value 0.956 | S. cerevisiae deletion strains, locus YLR268W, strain sec22, stronger effect = lower value 1.05 | S. cerevisiae deletion strains, locus YLR320W, strain mms22, stronger effect = lower value 1.07 | S. cerevisiae deletion strains, locus YLR330W, strain CHS5, stronger effect = lower value 1.01 | S. cerevisiae deletion strains, locus YLR342W, strain FKS1 (second series), stronger effect = lower value 1.01 | S. cerevisiae deletion strains, locus YLR342W, strain FKS1, stronger effect = lower value 1.01 | S. cerevisiae deletion strains, locus YLR357W, strain rsc2, stronger effect = lower value 1.05 | S. cerevisiae deletion strains, locus YLR370C, strain arc18, stronger effect = lower value 0.991 | S. cerevisiae deletion strains, locus YLR371W, strain rom2, stronger effect = lower value 0.985 | S. cerevisiae deletion strains, locus YLR384C, strain iki3, stronger effect = lower value 1 | S. cerevisiae deletion strains, locus YLR418C, strain cdc73, stronger effect = lower value 1.03 | S. cerevisiae deletion strains, locus YML016C, strain PPZ1, stronger effect = lower value 1 | S. cerevisiae deletion strains, locus YML032C, strain rad52, stronger effect = lower value 1.01 | S. cerevisiae deletion strains, locus YML120C, strain ndi1, stronger effect = lower value 1.02 | S. cerevisiae deletion strains, locus YML124C, strain tub3, stronger effect = lower value 1 | S. cerevisiae deletion strains, locus YMR058W, strain fet3, stronger effect = lower value 1.01 | S. cerevisiae deletion strains, locus YMR078C, strain ctf18, stronger effect = lower value 0.996 | S. cerevisiae deletion strains, locus YMR125W, strain sto1, stronger effect = lower value 1.07 | S. cerevisiae deletion strains, locus YMR129W, stronger effect = lower value 0.997 | S. cerevisiae deletion strains, locus YMR205C, strain PFK2, stronger effect = lower value 1.05 | S. cerevisiae deletion strains, locus YMR223W, strain ubp8, stronger effect = lower value 1 | S. cerevisiae deletion strains, locus YMR231W, strain pep5, stronger effect = lower value 1 | S. cerevisiae deletion strains, locus YMR263W, strain SAP30, stronger effect = lower value 1.02 | S. cerevisiae deletion strains, locus YMR307W, strain GAS1, stronger effect = lower value 0.983 | S. cerevisiae deletion strains, locus YNL067W, strain RPL9B, stronger effect = lower value 1.02 | S. cerevisiae deletion strains, locus YNL071W, strain lat1, stronger effect = lower value 1.01 | S. cerevisiae deletion strains, locus YNL128W, strain TEP1, stronger effect = lower value 1.01 | S. cerevisiae deletion strains, locus YNL153C, strain GIM3, stronger effect = lower value 1.01 | S. cerevisiae deletion strains, locus YNL183C, strain NPR1, stronger effect = lower value 0.962 | S. cerevisiae deletion strains, locus YNL209W, strain ssb2, stronger effect = lower value 1.01 | S. cerevisiae deletion strains, locus YNL233W, strain BNI4, stronger effect = lower value 1.02 | S. cerevisiae deletion strains, locus YNL248C, strain rpa49, stronger effect = lower value 1.09 | S. cerevisiae deletion strains, locus YNL250W, strain rad50, stronger effect = lower value 1.01 | S. cerevisiae deletion strains, locus YNL271C, strain bni1, stronger effect = lower value 1.01 | S. cerevisiae deletion strains, locus YNL298W, strain CLA4, stronger effect = lower value 1.01 | S. cerevisiae deletion strains, locus YNL307C, strain MCK1, stronger effect = lower value 0.982 | S. cerevisiae deletion strains, locus YNL322C, strain KRE1 (second series), stronger effect = lower value 1.02 | S. cerevisiae deletion strains, locus YNL322C, strain KRE1, stronger effect = lower value 1.01 | S. cerevisiae deletion strains, locus YNR049C, strain mso1, stronger effect = lower value 0.997 | S. cerevisiae deletion strains, locus YNR052C, strain pop2, stronger effect = lower value 0.99 | S. cerevisiae deletion strains, locus YOL006C, strain TOP1, stronger effect = lower value 1.03 | S. cerevisiae deletion strains, locus YOL012C, strain htz1 1.14 | S. cerevisiae deletion strains, locus YOL147C, strain pex11, stronger effect = lower value 0.996 | S. cerevisiae deletion strains, locus YOR001W, strain rrp6, stronger effect = lower value 0.974 | S. cerevisiae deletion strains, locus YOR061W, strain CKA2, stronger effect = lower value 1 | S. cerevisiae deletion strains, locus YOR069W, strain VPS5, stronger effect = lower value 1.01 | S. cerevisiae deletion strains, locus YOR070C, strain gyp1, stronger effect = lower value 0.999 | S. cerevisiae deletion strains, locus YOR080W, strain dia2, stronger effect = lower value 0.988 | S. cerevisiae deletion strains, locus YOR083W, strain WHI5, stronger effect = lower value 1.07 | S. cerevisiae deletion strains, locus YOR106W, strain vam3, stronger effect = lower value 1.08 | S. cerevisiae deletion strains, locus YOR136W, strain idh2, stronger effect = lower value 1.01 | S. cerevisiae deletion strains, locus YOR144C, strain elg1, stronger effect = lower value 1 | S. cerevisiae deletion strains, locus YOR184W, strain ser1, stronger effect = lower value 1.01 | S. cerevisiae deletion strains, locus YOR231W, strain MKK1, stronger effect = lower value 1 | S. cerevisiae deletion strains, locus YOR265W, strain rbl2, stronger effect = lower value 1 | S. cerevisiae deletion strains, locus YOR270C, strain vph1, stronger effect = lower value 1.03 | S. cerevisiae deletion strains, locus YOR290C, strain snf2, stronger effect = lower value 1.03 | S. cerevisiae deletion strains, locus YOR316C, strain cot1, stronger effect = lower value 0.985 | S. cerevisiae deletion strains, locus YPL051W, strain arl3, stronger effect = lower value 1.04 | S. cerevisiae deletion strains, locus YPL055C, strain LGE1, stronger effect = lower value 1.05 | S. cerevisiae deletion strains, locus YPL078C, strain atp4, stronger effect = lower value 1.06 | S. cerevisiae deletion strains, locus YPL106C, strain sse1, stronger effect = lower value 1.03 | S. cerevisiae deletion strains, locus YPL240C, strain hsp82, stronger effect = lower value 1 | S. cerevisiae deletion strains, locus YPL241C, strain CIN2, stronger effect = lower value 1 | S. cerevisiae deletion strains, locus YPL256C, strain CLN2, stronger effect = lower value 0.982 | S. cerevisiae deletion strains, locus YPR119W, strain clb2, stronger effect = lower value 0.99 | S. cerevisiae deletion strains, locus YPR141C, strain kar3, stronger effect = lower value 1.01 | S. cerevisiae deletion strains, locus YPR163C, strain tif3, stronger effect = lower value 0.989 | S. cerevisiae deletion strains, locus YPR167C, strain met16, stronger effect = lower value 1 | S. cerevisiae deletion strains, strain wtn01, stronger effect = lower value 1.03 | S. cerevisiae strains, strain wild type, stronger effect = lower value 1
